According to PubChem BioAssay AID485284 (NMMLSC, 2010):
Measured potencies and affinities stand elsewhere.

Test: loss of vesicle association with mouse CD8+ T cells – mouse 2C CD8+ T cells, flow cytometry, dose response (AID 485284);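 note: drosophila derived vesicles carrying Ld MHC with QL9 peptide plus B7-1 and ICAM-1; vesicle binding seen as anti-B7-1 PE fluorescence on CD8 gated cells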
Settings: 2C mouse CD8+ T cell-exosome binding; at 45 µM (top of the series)

Structure (SMILES)	binding remaining, % of control
COC(=O)C1=C(c2c(C)noc2C)C[C@@H]2CC[C@H]1N2C(=O)NCCOc1ccccc1Cl	124%
CC(C)(O)C(=O)Nc1ccc([N+](=O)[O-])c(C(F)(F)F)c1	166%
Cc1sc2ncnc(NCC(C)(C)N3CCOCC3)c2c1C	133%
COC(=O)C1=C(c2ccc(F)cc2F)C[C@@H]2CC[C@H]1N2C(=O)NCCNC(C)=O	107%
O=C(Nc1ccc(Cl)cc1)O/N=C(\c1ccccc1)c1ccccn1	85.8%
COc1ccc2c3c1OC1[C@H](O)CCC4[C@@H](C2)N(C)CC[C@]314 (stereo partly specified)	230%
